According to PubChem BioAssay (EPA / NIEHS):
Several values for one entry are separate records, joined by “and”; a condition that tells them apart may be missing. Equal entries are not always repeated. Results filed as inconclusive are left out. More than one record can exist for a structure, and the calls need not agree. Activity calls are given as the source filed them. Rule for the calls: active = hit-call score of the fitted dose curve at least 0.9, where 1 is the maximum; inconclusive = response in the unintended direction; inactive = score below 0.9.

molecular target: Cellular tumor antigen p53 (Homo sapiens) (UniProt P04637); test: TOX21_p53_BLA_p2_ratio: Tox21 HCT-116 p53 Agonism Beta-lactamase Assay, Ratio, Phase 2 (AID 2283592)
Sequence (P04637 whole entry, looked up): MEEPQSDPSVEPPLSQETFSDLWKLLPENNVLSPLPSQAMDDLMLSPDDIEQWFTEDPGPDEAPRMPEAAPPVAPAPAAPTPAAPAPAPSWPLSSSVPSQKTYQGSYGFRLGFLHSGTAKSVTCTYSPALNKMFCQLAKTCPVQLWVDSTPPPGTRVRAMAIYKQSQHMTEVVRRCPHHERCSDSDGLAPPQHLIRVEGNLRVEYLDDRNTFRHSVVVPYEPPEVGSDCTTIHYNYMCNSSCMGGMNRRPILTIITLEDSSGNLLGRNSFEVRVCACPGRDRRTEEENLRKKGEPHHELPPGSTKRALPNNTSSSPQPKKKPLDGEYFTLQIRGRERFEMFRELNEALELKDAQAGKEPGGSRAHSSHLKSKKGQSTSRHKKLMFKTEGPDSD
Outline: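 HCT116 cells carrying a p53-responsive beta-lactamase reporter were plated, incubated 5 h at 37C, then dosed with compounds in DMSO (217-fold dilution) for 16 h. CCF4-AM substrate was added for 2 h at room temperature; the 460/530 nm emission ratio gave gain-of-signal activity relative to DMSO.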

SMILES	AC50	outcome
O=C1C=CC(=O)N1c1ccc(Cc2ccc(N3C(=O)C=CC3=O)cc2)cc1	29.1 µM (active)	
CC(C)(C)C(=O)C1C(=O)c2ccccc2C1=O		inactive
CCCCCCCC/C=C\CCCCCCCC(=O)N(C)CC(=O)O	51.5 µM (active)	
CC(C)OC=O		inactive
CCc1cc(Cc2cc(CC)c(N)c(CC)c2)cc(CC)c1N		inactive
CCC(Cc1c(I)cc(I)c(N)c1I)C(=O)O (stereo not drawn)		inactive
O=C(c1ccccc1)c1ccc(O)cc1O		inactive

system: not listed separately; test: TOX21_p53_BLA_p3_viability: Viability Assessment in the Tox21 HCT-116 p53 Agonism Beta-lactamase Assay, Phase 3 (AID 2283593);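 note: cells exposed to compound for 16 h before reading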
Outline: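 HCT-116 cells (4000/well) rested 5 h at 37C, then got DMSO compounds by pin tool (217-fold dilution) for 16 h at 37C, 5% CO2. After the bla read, CellTiter-Glo was added and luminescence read at 30 min, room temperature.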

SMILES	outcome	AC50
O=C1C=CC(=O)N1c1ccc(Cc2ccc(N3C(=O)C=CC3=O)cc2)cc1	inactive	
CC(C)(C)C(=O)C1C(=O)c2ccccc2C1=O	inactive	62 µM (active)
CCCCCCCC/C=C\CCCCCCCC(=O)N(C)CC(=O)O		45.1 µM (active)
CC(C)OC=O	inactive	
CCc1cc(Cc2cc(CC)c(N)c(CC)c2)cc(CC)c1N	inactive	
CCC(Cc1c(I)cc(I)c(N)c1I)C(=O)O (stereo not drawn)	inactive	
O=C(c1ccccc1)c1ccc(O)cc1O	inactive	

molecular target: Cellular tumor antigen p53 (Homo sapiens) (UniProt P04637); test: TOX21_p53_BLA_p3_ratio: Tox21 HCT-116 p53 Agonism Beta-lactamase Assay, Ratio, Phase 3 (AID 2283596)
Outline: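 HCT116 p53-bla cells (4000/well) given compound in DMSO (217-fold dilution) after 5 h, incubated 16 h at 37C. CCF4-AM substrate 2 h at room temperature; 460/530 nm emission ratio, gain fitted against DMSO.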

SMILES	outcome	AC50
O=C1C=CC(=O)N1c1ccc(Cc2ccc(N3C(=O)C=CC3=O)cc2)cc1	inactive	
CC(C)(C)C(=O)C1C(=O)c2ccccc2C1=O		42.7 µM (active) and 35.6 µM (active)
CCCCCCCC/C=C\CCCCCCCC(=O)N(C)CC(=O)O		81.1 µM (active)
CC(C)OC=O	inactive	
CCc1cc(Cc2cc(CC)c(N)c(CC)c2)cc(CC)c1N	inactive	
CCC(Cc1c(I)cc(I)c(N)c1I)C(=O)O (stereo not drawn)	inactive	
O=C(c1ccccc1)c1ccc(O)cc1O	inactive	

system: not listed separately; test: TOX21_p53_BLA_p4_viability: Viability Assessment in the Tox21 HCT-116 p53 Agonism Beta-lactamase Assay, Phase 4 (AID 2283597);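 note: hits lower the luminescence signal meaning cytotoxicity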
Outline: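 HCT116 p53-bla cells (4000/well) rested 5 h at 37C, then received compounds in DMSO (217-fold dilution) for 16 h at 37C, 5% CO2. CellTiter-Glo was added after the CCF4-AM read, and luminescence was read after 30 min at room temperature.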

SMILES	AC50	outcome
O=C1C=CC(=O)N1c1ccc(Cc2ccc(N3C(=O)C=CC3=O)cc2)cc1	75.2 µM (active)	
CC(C)(C)C(=O)C1C(=O)c2ccccc2C1=O		inactive
CCCCCCCC/C=C\CCCCCCCC(=O)N(C)CC(=O)O	83.3 µM (active)	
CC(C)OC=O		inactive
CCc1cc(Cc2cc(CC)c(N)c(CC)c2)cc(CC)c1N	68 µM (active)	
CCC(Cc1c(I)cc(I)c(N)c1I)C(=O)O (stereo not drawn)	69.9 µM (active)	inactive
O=C(c1ccccc1)c1ccc(O)cc1O		inactive

molecular target: Cellular tumor antigen p53 (Homo sapiens) (UniProt P04637); test: TOX21_p53_BLA_p5_ratio: Tox21 HCT-116 p53 Agonism Beta-lactamase Assay, Ratio, Phase 5 (AID 2283599)
Outline: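 HCT-116 cells carrying a p53-inducible beta-lactamase reporter were seeded at 4000 cells/well and dosed after 5 h with compound in DMSO (217-fold dilution). After 16 h at 37C, CCF4-AM substrate was added for 2 h, and the 460/530 nm emission ratio was scored as gain-of-signal versus DMSO.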

SMILES	AC50	outcome
O=C1C=CC(=O)N1c1ccc(Cc2ccc(N3C(=O)C=CC3=O)cc2)cc1	74.4 µM (active)	
CC(C)(C)C(=O)C1C(=O)c2ccccc2C1=O	67.3 µM (active)	inactive
CCCCCCCC/C=C\CCCCCCCC(=O)N(C)CC(=O)O	79.6 µM (active)	
CC(C)OC=O		inactive
CCc1cc(Cc2cc(CC)c(N)c(CC)c2)cc(CC)c1N		inactive
CCC(Cc1c(I)cc(I)c(N)c1I)C(=O)O (stereo not drawn)		inactive
O=C(c1ccccc1)c1ccc(O)cc1O		inactive
